Results filed as inconclusive are left out. The source made the active and inactive calls. Calls follow the shape of the dose curve; as a rule, active = well fitted curve in the direction sought with a large enough effect; inconclusive = small, poorly fitted or top-dose-only effect, or another doubt; inactive = no such curve, though single readings can be large; an effect the other way counts as inactive or inconclusive.
Legend:
[1] = Quantitative High-Throughput drug screen in 47 multiple myeloma cell lines against the NCATS MIPE library collection: KHM11_PLB cell viability assay (AID 1918962); also: nearly all actives have a fitted effect of over 35% in size
Summary of the method: (§1)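 Viability readout: CellTiter-Glo luminescence following 5 min room-temperature incubation with reagent. Prior exposure: 48 h, 37C, humidified 5% CO2, 500 cells per well.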

[2] = Quantitative High-Throughput drug screen in 47 multiple myeloma cell lines against the NCATS MIPE library collection: JIM3_ECACC cell viability assay (AID 1918963; also: nearly all actives have a fitted effect of over 35% in size)
Summary of the method: as §1

[3] = Quantitative High-Throughput drug screen in 47 multiple myeloma cell lines against the NCATS MIPE library collection: H1112_PLB cell viability assay (AID 1918967; also: nearly all actives have a fitted effect of over 30% in size)
Summary of the method: (§2)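 Myeloma cells (500 per well) were exposed to MIPE 4.0 compounds by pin transfer and incubated 48 hours at 37C, 5% CO2. Viability was read as ATP by CellTiter-Glo luminescence, normalised to DMSO (100%) and media-only (0%) wells.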

[4] = Quantitative High-Throughput drug screen in 47 multiple myeloma cell lines against the NCATS MIPE library collection: KMS27_JCRB cell viability assay (AID 1918970); conditions: KMS27 myeloma cells, CellTiter-Glo ATP viability, 48 h; viability (% of DMSO): at 45.8 µM (top of the series); also: nearly all actives have a fitted effect of over 30% in size
Summary of the method: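 Luminescent ATP read-out (CellTiter-Glo, 5 min at room temperature) after 48 h compound exposure of 500 KMS27_JCRB cells per well; DMSO wells define full viability and media-only wells zero.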

[5] = Quantitative High-Throughput drug screen in 47 multiple myeloma cell lines against the NCATS MIPE library collection: Karpas417_ECACC cell viability assay (AID 1918961); conditions: Karpas417 myeloma viability, CellTiter-Glo ATP luminescence, 48 h; viability (% of DMSO): at 45.8 µM (top of the series)
Summary of the method: (§3)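 Approved and investigational drugs from MIPE 4.0 were added by pin tool to 500 cells per well. After 48 hours at 37C, ATP-based CellTiter-Glo luminescence indicated remaining viability.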

[6] = Quantitative High-Throughput drug screen in 47 multiple myeloma cell lines against the NCATS MIPE library collection: INA6_PLB cell viability assay (AID 1918965; also: nearly all actives have a fitted effect of over 55% in size)
Summary of the method: as §3

[7] = Quantitative High-Throughput drug screen in 47 multiple myeloma cell lines against the NCATS MIPE library collection: JJN3_DSMZ cell viability assay (AID 1918966; also: nearly all actives have a fitted effect of over 50% in size)
Summary of the method: as §2

[8] = Quantitative High-Throughput drug screen in 47 multiple myeloma cell lines against the NCATS MIPE library collection: Karpas25_ECACC cell viability assay (AID 1918968; also: nearly all actives have a fitted effect of over 35% in size)
Summary of the method: as §2

[9] = Quantitative High-Throughput drug screen in 47 multiple myeloma cell lines against the NCATS MIPE library collection: JIM1_ECACC cell viability assay (AID 1918964)
Summary of the method: as §2
Potency is read from the fitted curve at half-maximal effect.

C[C@]12CCC3=C4CCC(=O)C=C4CC[C@@H]3[C@H]1CC[C@@]2(O)CC#N
inactive: Potency [1] | Potency [2] | Potency [3] | Potency [4]

Cc1cnc(Nc2cccc(CN3CCOCC3)c2)nc1Nc1cccc(S(=O)(=O)NC(C)(C)C)c1
active: Potency [5] 0.662 µM | Potency [1] 13.2 µM | Potency [6] 0.469 µM | Potency [7] 5.9 µM | Potency [3] 13.2 µM | Potency [8] 3.72 µM

C[C@@H](O)[C@H]1C(=O)N2C(C(=O)OCOC(=O)C(C)(C)C)=C(SC3CN(C4=NCCS4)C3)[C@H](C)[C@H]12
inactive: Potency [1] | Potency [2] | Potency [9] | Potency [3]
active: Potency [7] 16.6 µM

O=c1[nH]c(=O)n([C@H]2C[C@@H](O)[C@@H](CO)O2)cc1I
inactive: Potency [5] | Potency [9] | Potency [7] | Potency [3] | Potency [8] | Potency [4]

CC1(COc2ccc3c(c2)ncn3-c2ccc3cccc(N4CCC(N)CC4)c3n2)COC1
active: Potency [5] 1.18 µM | Potency [1] 0.0148 µM | Potency [2] 0.0118 µM | Potency [7] 0.418 µM | Potency [3] 0.0083 µM

OCCn1cc(-c2ccc3c(c2)CCC3=NO)c(-c2ccncc2)n1
active: Potency [5] 8.33 µM | Potency [8] 23.5 µM
inactive: Potency [2] | Potency [7]

CN(C)CCOc1cc(-c2cn[nH]c2)ccc1NC(=O)C1COc2ccccc2O1 (centres undefined)
active: viability (% of DMSO) [5] 64.1% | Potency [2] 18.7 µM | Potency [6] 13.2 µM
inactive: Potency [3]

NC(=O)c1noc([C@H](CCCC2CCCCC2)CC(=O)NO)n1
active: Potency [1] 20.9 µM | Potency [2] 23.5 µM | Potency [9] 5.9 µM | Potency [6] 14.8 µM | Potency [3] 16.6 µM | Potency [8] 14.8 µM | Potency [4] 7.43 µM

O=C(CC12CC3CC(CC(C3)C1)C2)Nc1cccc2nc(NCCNCCO)ccc12
active: Potency [5] 1.48 µM | Potency [1] 5.26 µM | Potency [2] 9.35 µM | Potency [6] 9.35 µM | Potency [7] 9.35 µM | Potency [3] 7.43 µM | Potency [8] 5.9 µM | Potency [4] 18.7 µM

C[C@@H]1C[C@H]2[C@@H]3CCC4=CC(=O)C=C[C@]4(C)[C@@]3(F)[C@@H](O)C[C@]2(C)[C@@]1(O)C(=O)CO
active: Potency [5] 0.0418 µM | Potency [8] 0.0526 µM
inactive: Potency [2] | Potency [9] | Potency [6] | Potency [7] | Potency [3] | Potency [4]

C[C@@]1(c2cc(-c3cncnc3)c(F)cc2F)CCSC(N)=N1
active: Potency [5] 0.0833 µM | Potency [2] 23.5 µM

NS(=O)(=O)c1cc(Cl)c(Cl)c(S(N)(=O)=O)c1
inactive: Potency [5] | Potency [1] | Potency [2] | Potency [9] | Potency [6] | Potency [7] | Potency [3] | Potency [8] | Potency [4]

CN1N=C(N)c2cn([C@@H]3O[C@H](COP(=O)(O)O)[C@@H](O)[C@@H]3O)c3ncnc1c23
active: Potency [1] 0.372 µM | Potency [2] 0.469 µM | Potency [7] 2.96 µM | Potency [3] 0.526 µM | Potency [8] 0.372 µM | Potency [4] 0.0662 µM

O=C1CCCC(=O)C1C(=O)c1ccc(C(F)(F)F)cc1[N+](=O)[O-]
inactive: Potency [5] | Potency [1] | Potency [2] | Potency [6] | Potency [7] | Potency [3] | Potency [8] | Potency [4]

O=C1C(c2c(O)[nH]c3ccccc23)=Nc2ccccc21
inactive: Potency [1] | Potency [2] | Potency [6] | Potency [4]
active: Potency [7] 6.62 µM | Potency [8] 6.62 µM

CC(C)n1c(C=C[C@H](O)C[C@H](O)CC(=O)O)c(-c2ccc(F)cc2)c2ccccc21
active: Potency [1] 14.8 µM | Potency [2] 16.6 µM | Potency [9] 7.43 µM | Potency [6] 10.5 µM | Potency [3] 16.6 µM | Potency [8] 14.8 µM | Potency [4] 3.72 µM
inactive: Potency [7]

O=C(O)C1=CO[C@@H](O[C@@H]2O[C@H](CO)[C@H](O)[C@H](O)[C@H]2O)[C@@H]2C(CO)=CC[C@H]12
inactive: Potency [5] | Potency [2] | Potency [3] | Potency [8] | Potency [4]

CN(C(Cc1ccc(OS(=O)(=O)c2cccc3cnccc23)cc1)C(=O)N1CCN(c2ccccc2)CC1)S(=O)(=O)c1cccc2cnccc12 (centres undefined)
active: Potency [5] 4.18 µM | Potency [2] 6.62 µM | Potency [9] 1.87 µM | Potency [6] 3.72 µM | Potency [7] 5.9 µM | Potency [3] 8.33 µM | Potency [8] 11.8 µM

Cc1ccc(NC(=O)c2cccc(N(C)C)c2)cc1NC(=O)c1ccc(O)cc1
active: Potency [1] 13.2 µM | Potency [6] 16.6 µM | Potency [7] 23.5 µM | Potency [3] 0.166 µM | Potency [8] 0.118 µM | Potency [4] 1.05 µM

From PubChem BioAssay (NCATS)
